PubChem BioAssay (NCI)
Values joined by “and” are separate entries in the source; they are usually repeats but may differ in a detail not shown here. Identical values can stand only once. About 83,000 compounds went through this panel and 20% of them were active in at least one assay; those are over-represented in the sample as a whole.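 Assay: single dose, 48 h. Readout: percent growth (0 = no net growth; negative = cell death). Active: <10.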 A number with no mark means an inactive call. Active and inactive are the calls of the source.

Test system: NCI-H23 lung
Experiment: NCI-60 one-dose screen, 48 h (100 = growth as untreated, 0 = no growth, -100 = all killed)
Conditions: 10 µM
Experimental: Growth inhibition of the NCI-H23 human Non-Small Cell Lung tumor cell line is measured as a screen for anti-cancer activity. Cells are grown in 96 well plates and exposed to the test compound for 48 hours. Compounds are tested at a single concentration, which is 10^-5 M for most compounds. The reported endpoint is percent growth (GI% or GIPRCNT), where numbers from 0 - 100% represent growth inhibition, and numbers from -100% - 0 represent cell death. For example, a value of 40 represents 60% growth inhibition. A value of 0 means no net growth occurred over the course of the experiment. A value of -40 indicates 40% of cells at the beginning of the experiment died by the end of the experiment. A value of -100 means all cells are dead at the end of the experiment.
NCI-60 Human Tumor Cell Lines Screen was performed using the standard one-dose NCI protocol, which is described in more detail at https://dtp.cancer.gov/discovery_development/nci-60/default.htm.
Compounds with GIPRCNT values below 10 were considered active. Activity score was based on GIPRCNT using the following formula: […]
Score is 0 for GIPRCNT values of 100 or above, 50 for GIPRCNT values of 0, and 100 for GIPRCNT values of -100.

| SMILES | growth |
| --- | --- |
| CN(C)C(=O)c1ccc(SC(=S)NCc2ccccc2)cc1 | 109% |
| O=C(Nc1c(Cl)cccc1Cl)Oc1cccc2cccnc12 | 36.5% |
| COc1ccc(-c2cscc2N)cc1 | 79.4% |

Same assay, conditions: 10 µM unless noted

| SMILES | growth |
| --- | --- |
| COc1ccccc1/C=C\C(=O)c1ccccc1 | 79.8% |
| NC(=S)N/N=C/c1ccc(Cl)s1 | 106% |
| COC(=O)Nc1nc2ccc(C(=O)c3ccccc3)cc2[nH]1 | 33.8% and 19.3% and 32.4% |
| S=C(N/N=C/c1ccccn1)Nc1ccccn1 | 23.8% |
| O=C(/C=C\c1cc(Br)ccc1O)/C=C/c1cc(Br)ccc1O | -11.9% (active) |
| CC(=O)ON=C1C=CC(=C(C#N)c2ccccc2)C=C1 | 91.7% |
| NC(=O)/C=C/C(=O)c1c(Cl)cccc1Cl | -79.1% (active) |
| O=[N+]([O-])c1ccc(N=Nc2ccc(O)cc2O)cc1 | 55.1% |
| Oc1c(Cl)c2ccccc2c2ccccc12 | 103% |
| O=C1c2cccnc2-c2nccc3c2c1nc1cc(Br)ccc13 | -78.4% (active) and -66.2% (active) |
| Nc1nc(N)c2c(ccc3c2ccn3Cc2cccc([N+](=O)[O-])c2)n1 | -74.8% (active) |
| Oc1c(Cl)cc(Cl)c2cccnc12 | 64.6% and 49.1% |
| C[N+](C)=c1ccc2nc3c(cc(NCCCNc4cc5oc6cc(=[N+](C)C)ccc-6nc5c5ccccc45)c4ccccc43)oc-2c1 | -56.1% (active) |
| Cc1cc(C(C)(CC(C)C)c2ccc(O)c(C)c2)ccc1O | 108% |
| C=C(Cl)C(=NC(C)(C)C)Nc1ccccc1C | 98.8% |
| CCC(CCCN(CC)CCc1ccccc1)OC(=O)c1cc(OC)c(OC)c(OC)c1 (stereo not given) | 81.5% |
| O=Nc1ccccc1N=O | 71.9% |

| SMILES | growth |
| --- | --- |
| O=C1c2ccccc2C(=O)c2sc(Nc3cccc(Cl)c3)nc21 | -51.4% (active) |
| CN(C)C(=O)SC1=C(c2c(Cl)cccc2Cl)C(=O)c2ccccc21 | 70.6% |
| O=C1c2ccccc2C(=O)c2sc(Nc3ccc(Cl)cc3)nc21 | -53.2% (active) |
| C/C=C1\SC(=S)NC1=O | 98.5% |
| CCCCCCCCCCCCCCCCCCOP(=O)([O-])OC1CC[N+](C)(C)CC1 | 76.2% and 60.8% |
| CN=C(N)N/N=C(\C)c1ccc2c(c1)Cc1cc(/C(C)=N/NC(N)=NC)ccc1-2 | -56.6% (active) |
| N#CSCC(=O)c1ccc(Cl)cc1 | 9.41% (active) |
| N#Cc1ccc([N+](=O)[O-])o1 | 112% |
| N#CSCc1ccc(Cl)c(CSC#N)c1 | 40.4% |
| CCOC(=O)/C=C/c1ccc([N+](=O)[O-])o1 | 73.7% |
| CCCCCC(CCCCC)C(=O)O | 114% |
| CCOc1ccc(-c2nc3ccc(-c4nc5ccc(N6CCN(C)CC6)cc5[nH]4)cc3[nH]2)cc1 | -71.7% (active) |
| CN(C)CCOc1ccc2c(c1)C(=O)/C(=C\c1ncc([N+](=O)[O-])n1C)C2 | -42.7% (active) |
| CC1OC2CC(=O)OC2C2=C1C(=O)c1c(O)cccc1C2=O (stereo not given) | -89.9% (active) |
| COC(=O)[C@@]12OC[C@]34[C@H]([C@@H](O)[C@@H]1O)[C@@]1(C)[C@H](O)C(=O)C=C(C)[C@@H]1C[C@H]3OC(=O)C(OC(C)=O)[C@@H]24 (stereo not given in full) | -48.7% (active) |
| COc1cc(/C=C/C(C)=O)ccc1O | 96.6% and 94.1% |
| CC(C)(C)CC(C)(C)c1ccc(OCCSC(=N)N)cc1 | 60.7% |

Same assay, conditions: 100 µM

| SMILES | growth |
| --- | --- |
| CN(C)C(=O)c1ccc(SC(=S)NCc2ccccc2)cc1 | 5.21% (active) |
| O=C(Nc1c(Cl)cccc1Cl)Oc1cccc2cccnc12 | 20.2% |
| COc1ccc(-c2cscc2N)cc1 | 74.2% |
